Test results from PubChem BioAssay (Tox21).
Records with an inconclusive call do not appear. Unmarked numbers belong to inactive results. Calls follow the shape of the dose curve; as a rule, active = well fitted cell-killing curve with a large enough effect in the repeat runs; inconclusive = weak or mixed curves, or effect the other way; inactive = flat fitted curve, though single readings scatter.

Experiment: qHTS assay to identify small molecule antagonists of the constitutive androstane receptor (CAR) signaling pathway - cell viability counter screen (AID 1224837); also: nearly all actives have a fitted effect of over 45% in size
Details: HepG2-CYP2B6-hCAR viability, CellTiter-Fluor, 23 h, co-treated with 50 nM CITCO; series mostly up to 92.4 µM; activity change, negative = cytotoxicity: at the top concentration
From the text: National Center for Advancing Translational Sciences [NCATS]
NIH Chemical Genomics Center [NCGC]
U.S. Environmental Protection Agency [EPA]
National Institutes of Environmental Health Sciences [NIEHS]
National Toxicology Program [NTP]
U.S. Food and Drug Administration [FDA]
The constitutive androstane receptor (CAR) is a nuclear receptor which regulates multiple drug metabolizing enzymes (DMEs) and transporters. Activating CAR will generally increase the transcription and subsequent translation of CYP2B6 and CYP3A4. These two DMEs represent about 50% of the drug metabolizing potential in the body. When CAR is deactivated, the metabolizing potential in the body will decrease, subsequently increasing the toxicity in the body or lowering the therapeutic potential of a pro-drug. Recently, there have also been studies performed indicating CARs role in energy metabolism and cancer therapy. Therefore, inhibiting CARs activity could have a potential effect on diabetes and cancer. Identifying environmental toxins and compounds which modulate CAR, through the use of the Tox21 10K compound collection, will be an important step in determining the toxicity and potential therapeutic effects these factors will have on the human body. To differentiate true CAR antagonists from cytotoxic substances, the assay is multiplexed with a cell viability assay.
Tox21 Assay Protocol Summary:
A double-stable (hCAR and CYP2B6-2.2kb) transfected cell line, derived from human hepatoma (HepG2) cells, was utilized for the duration of the quantitative high-throughput screens. The HepG2-CYP2B6-hCAR cells were dispensed at 2500 cells/4 uL/well in 1536-well white solid bottom plates using a Multidrop Combi. After the assay plates were incubated at 37 C/5% CO2 for 4 hrs, 23 nL of compounds at 15 concentrations (from 5-48 columns) or positive control (from 1 to 4 columns) were transferred to the assay plates using a Pintool station. One uL of CITCO (final concentration = 50 nM) was added, using a Flying Reagent Dispenser, inside each well. After a 23 hr incubation period at 37 C/5% CO2, 1 uL of CellTiter-Fluor reagent was added into each well of the assay plates using a Flying Reagent Dispenser. The fluorescence intensity in the plates was then measured using a ViewLux plate reader.
% is scaled to controls: 0 for no effect and ±100 for the full control effect.

Compound	activity change, negative = cytotoxicity
NS(=O)(=O)c1ccc(Cl)c(S(N)(=O)=O)c1	2.03% [at 42.5 µM]
C=CCOCC(O)CCl (stereo not given)	-3.79%
COc1ccc(NS(=O)(=O)c2ccc(N)cc2)nn1	-5.39% [at 42.5 µM]
CCCCOC(=O)C(C)OC(=O)CCC (stereo not given)	3.15%
OC(CCN1CCCCC1)(c1ccccc1)c1ccccc1	-13.8% [at 42.5 µM]
Cn1c(=O)c2c(ncn2CC2OCCO2)n(C)c1=O	2.57% [at 42.5 µM]
Nc1cc(C(=O)O)ccc1Cl	5.04%
CC(=O)OC(C)(C)Cc1ccccc1	3.26%
Cc1cc(C)cc([N+](=O)[O-])c1	2%
CCOc1ccc(NC(=O)OC(C)C)cc1OCC	-1.79%
CC1CCC(C(C)(C)S)C(=O)C1 (stereo not given)	0.532%
CCC(=O)OCCC(C)CCC=C(C)C (stereo not given)	-0.898%
CC(C)COC(=O)COc1ccc(Cl)cc1Cl	6.43%
CCCCCCCCCCCCCCCCCCN(C)C	2.32% [at 42.5 µM]
O=C1OC(=O)c2ccccc21	2.34%
O=S(=O)(O)SSS(=O)(=O)O	3.03%
O=C(COCCOCCOCC(=O)Nc1c(I)cc(I)c(C(=O)O)c1I)Nc1c(I)cc(I)c(C(=O)O)c1I	14.8% [at 42.5 µM]
COc1cc2c(Nc3ccc(Br)cc3F)ncnc2cc1OCC1CCN(C)CC1	2.92% [at 42.5 µM]
NC(=O)NC(=O)Cc1ccccc1	-6.86% [at 42.5 µM]
NS(=O)(=O)c1ccccc1OC(F)(F)F	-3.2%

Compound	activity change, negative = cytotoxicity
C=CCOc1cc(Cl)ccc1C(=O)NCCN(CC)CC	-5.57% [at 42.5 µM]
COc1ccc(OC)c(NC(=O)CC(C)=O)c1	0.493%
COCC(=O)Nc1c(I)c(C(=O)NCC(O)CO)c(I)c(C(=O)N(C)CC(O)CO)c1I (stereo not given)	1.37% [at 42.5 µM]
CC(C)COC(=O)/C=C/c1ccccc1	3.36%
NS(=O)(=O)c1cc2c(cc1Cl)NC(CC1CCCC1)NS2(=O)=O (stereo not given)	2.27% [at 42.5 µM]
CCC(=O)c1ccc(O)cc1	0.529% [at 42.5 µM]
C=C[Si](C)(C)O[Si](C)(C)C=C	-9.05%
C/C=C(\C)C(=O)OCC/C=C\CC	12%
BrC/C=C/CBr	-2.33% [at 19 µM]
CC(C)=CC(C)(C)C	-1.62%
CC(=O)N1CCN(c2ccc(O)cc2)CC1	4.01% [at 42.5 µM]
O=CO	-0.437% [at 8.39 µM]
CC1(N)CCC(C(C)(C)N)CC1 (stereo not given)	0.0365%
C1=C\CC/C=C\CC/1	-0.131%
O=C(O)c1ccccc1C(=O)Nc1ccc(S(=O)(=O)Nc2nccs2)cc1	-2.32% [at 42.5 µM]
OC[C@@H](O)[C@H](O)[C@@H](O)[C@@H](O)CO	5.17%
CCOC(=O)C(C)(C)C	-1.03%
Cc1ncc([N+](=O)[O-])n1CC(O)CCl (stereo not given)	0.295% [at 42.5 µM]
O=C(CN1CCN(Cc2ccc3c(c2)OCO3)CC1)N1c2ccccc2Sc2ccccc21	3.24% [at 42.5 µM]
CCCC(C)CC (stereo not given)	-0.279%
